Source: PubChem BioAssay (NCATS)
Results filed as inconclusive are left out. Calls of active or inactive are those of the source. Unless noted, the call rests on the fitted dose curve; in most records, active means well fitted curve in the direction sought with a large enough effect; inconclusive means small, poorly fitted or top-dose-only effect, or another doubt; inactive means no such curve, though single readings can be large; an effect the other way counts as inactive or inconclusive. Where a SMILES comes first, the peptide text is derived from it.

Assays:
[1] = Primary qHTS for inhibitors of La Crosse Virus (LACV) - induced cell death in SH-SY5Y cells (AID 1508616);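 further: top concentration of the series differs between compounds; higher means more rescue of cells from virus-induced death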
Procedure, shortened: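 Readout was luminescence from ATPLite 1step added after a 6-day LACV infection (0.01 MOI) of SH-SY5Y cells that had received pin-transferred compound 24 hr after seeding.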

[2] = target: Calcium and integrin-binding protein 1 (Homo sapiens) (UniProt Q99828); experiment: Primary qHTS for Identification of Calcium Integrin Binding Protein 1 (CIB1) Competitor (AID 1508620);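 further: GST tagged CIB1 binding a fluorescein labelled alphaIIb integrin peptide tracer; top concentration of the series differs between compounds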
Chain of Calcium and integrin-binding protein 1 (Homo sapiens) (Q99828 whole entry, looked up): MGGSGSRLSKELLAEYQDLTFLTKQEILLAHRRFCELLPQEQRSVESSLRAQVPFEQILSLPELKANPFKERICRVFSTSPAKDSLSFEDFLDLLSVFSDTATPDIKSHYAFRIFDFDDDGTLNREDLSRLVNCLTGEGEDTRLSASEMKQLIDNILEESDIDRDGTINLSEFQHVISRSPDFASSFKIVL
Procedure, shortened: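 Fluorescence polarization competition: CIB1-GST (1 uM final) preincubated with compound 15 min at room temperature, then FITC-labeled alphaIIb peptide (100 nM final) added for another 15 min. Polarization read at Ex 480/Em 540.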

[3] = Primary qHTS for small molecule stabilizers of the endoplasmic reticulum resident proteome: Secreted ER Calcium Modulated Protein (SERCaMP) assay (AID 1508630)
Procedure, shortened: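 GLuc-SERCaMP-expressing SH-SY5Y cells, pretreated 16 h with compound, are challenged with thapsigargin to empty ER calcium stores; after 4 h, coelenterazine is added directly to the medium and luminescence is imaged.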

[4] = A High-Content qHTS Against Drug Library for the Identification of Small Molecules that Inhibit DYT1 Early Onset Primary Dystonia-Associated Cell Pathology (AID 1645839; calls by dose curve; further: potency means the concentration at half of the fitted maximal effect)
Procedure, shortened: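 Readout: %pathology, the punctate EGFP-TorsinA distribution from imaging, as the primary channel and cell count as the toxicity counterscreen. HEK293 Flp-In cells expressing delE TorsinA were induced with tetracycline and treated with compound for 48 h.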

Measured: Potency

CCOC(=O)c1ccc(NC(=O)CN2CCCCC2)cc1
inactive: all assays above

CN(C(=O)C(Cl)Cl)c1ccc(OC(=O)c2ccco2)cc1
inactive: all assays above

CCc1cc2cc(OC)c(OC)cc2c(Cc2ccccc2)n1
inactive: all assays above

COc1ccc([C@@H]2Sc3ccccc3NC(=O)[C@@H]2O)cc1
inactive: all assays above

O=C(OCC(O)CO)c1ccccc1Nc1ccnc2c(C(F)(F)F)cccc12 (centres undefined)
inactive: all assays above

CCCCCCCCCCCCCCCCCCN(C)C
inactive: all assays above

Nc1ccc2c(c1)CN1C(=O)c3ccccc3C1=N2
inactive: all assays above

COCCc1ccccn1
inactive: all assays above

CC(=O)N[C@@H](CO)C(=O)N[C@@H](CC(=O)O)C(=O)N[C@@H](CCCCN)C(=O)N1CCC[C@H]1C(=O)O (Ac-SDKP-OH)
inactive: all assays above

C[C@H]1C[C@H]2[C@@H]3CCC4=CC(=O)C=C[C@]4(C)[C@H]3C(=O)C[C@]2(C)[C@@]1(O)C(=O)CO
inactive: all assays above

Cc1cc(CCCOc2c(C)cc(-c3noc(C(F)(F)F)n3)cc2C)on1
inactive: all assays above

C[C@]12CCC(=O)C=C1CC[C@@H]1[C@@H]2[C@@H](O)C[C@@]2(C)[C@H]1CC[C@]2(O)C(=O)COC(=O)CCC(=O)O
inactive: all assays above

Cc1cccc(C)c1NC(=O)c1ccc(N)cc1
inactive: all assays above

Cc1ccc(Cl)c(OCC(O)CNC(C)(C)C)c1 (centres undefined)
inactive: all assays above

CNC[C@H](O)[C@@H](O)[C@H](O)[C@H](O)CO
inactive: all assays above

O=C(CCCl)NCCc1ccccc1
inactive: all assays above

CC(C)(Oc1ccc(Cl)cc1)C(=O)OCCCOC(=O)C(C)(C)Oc1ccc(Cl)cc1
inactive: all assays above

NC(=O)NC1N=C([O][Al])NC1=O (centres undefined)
inactive: all assays above

CCOc1ccc(NS(=O)(=O)c2ccc(N)cc2)nn1
inactive: all assays above

O=c1[nH]c(=O)n([C@H]2O[C@H](CO)[C@@H](O)[C@@H]2O)cc1/C=C\Br
inactive: all assays above

CCCCCC(=O)O[C@]1(C(C)=O)CC[C@H]2[C@@H]3CCC4=CC(=O)CC[C@]4(C)[C@H]3CC[C@@]21C
inactive: all assays above

CCOC(=O)NNc1ccc(N(CC)CC(C)O)nn1 (centres undefined)
inactive: all assays above

CCCc1ccc(OCC(=O)N2CCN(C(=O)COc3ccc(CCC)cc3OC)CC2)c(OC)c1
active: [4] 11.2 µM
inactive: all other assays above

Nc1ncnc2c1ncn2Cc1c(F)cccc1Cl
inactive: all assays above

O=C(O)Cc1ccccc1Oc1ccc(Cl)cc1Cl
inactive: all assays above

CCC(C(=O)NC(=O)NC(C)=O)c1ccccc1 (centres undefined)
inactive: all assays above

COc1ccccc1N1CCN(CC(O)COc2cc(OC)c(OC)c(OC)c2)CC1 (centres undefined)
inactive: all assays above

Cc1sccc1Br
inactive: all assays above

COCCOCC(OC)OC
inactive: all assays above

CC(Oc1c(Cl)cccc1Cl)C1=NCCN1 (centres undefined)
inactive: all assays above

CN(CC1(C)CCCO1)S(=O)(=O)c1ccc(Cl)c(S(N)(=O)=O)c1 (centres undefined)
inactive: all assays above

CCN(CC)CC(=O)OCC(=O)[C@@]1(O)CC[C@H]2[C@@H]3CCC4=CC(=O)CC[C@]4(C)[C@H]3[C@@H](O)C[C@@]21C
inactive: all assays above

CCCCCCn1c(=O)c2c(ncn2C)n(C)c1=O
inactive: all assays above

CC(=O)/C=C/C=C1/C2CCC(C2)C1(C)C (centres undefined)
inactive: all assays above

CCN1CCN(c2cc(-c3ccc(F)cc3)c3c(n2)CCCCCC3)CC1
inactive: all assays above

O=C(Oc1ccccc1)c1ccccc1O
inactive: all assays above

O=C(CCCCCCCCC#CI)Oc1ccccc1
inactive: all assays above

CC(=O)N(CC(=O)N(C)C)c1ccccc1
inactive: all assays above

Clc1ccc2c(c1)Nc1ccccc1S2
inactive: all assays above

CC(=O)Oc1ccc(C2(c3ccc(OC(C)=O)cc3)Oc3ccccc3NC2=O)cc1
active: [4] 12.6 µM
inactive: all other assays above

O=C(CCOCCOCCOCCOCCC(=O)Nc1c(I)cc(I)c(C(=O)O)c1I)Nc1c(I)cc(I)c(C(=O)O)c1I
inactive: all assays above

Cn1c(=O)c2c(ncn2CC(=O)O)n(C)c1=O
inactive: all assays above

O=C1Cc2cc(Cl)ccc2N1
inactive: all assays above

CC1(C)O[C@@H]2C[C@H]3[C@@H]4C[C@H](F)C5=CC(=O)C=C[C@]5(C)[C@@]4(F)[C@@H](O)C[C@]3(C)[C@]2(C(=O)CO)O1
inactive: all assays above

COc1ccc2c(c1)CCCC2=O
inactive: all assays above

Nc1ccc([N+](=O)[O-])c(C(F)(F)F)c1
inactive: all assays above

CCCC(=O)O[C@]1(C(=O)CCl)[C@@H](C)C[C@H]2[C@@H]3CCC4=CC(=O)C=C[C@]4(C)[C@@]3(F)C(=O)C[C@@]21C
inactive: all assays above

CCOC(=O)NNc1nncc2ccccc12
inactive: all assays above

CC(=O)OCC[N+](C)(C)C
inactive: all assays above

C[C@H](CN1CCCC1)C(=O)c1ccc(C(F)(F)F)cc1
inactive: all assays above

COCCc1ccc(OCC2CO2)cc1 (centres undefined)
inactive: all assays above

O=C(OCC(COC(=O)c1cccnc1)(COC(=O)c1cccnc1)COC(=O)c1cccnc1)c1cccnc1
inactive: all assays above

O=C(CCCCC(=O)Nc1c(I)cc(I)c(C(=O)O)c1I)Nc1c(I)cc(I)c(C(=O)O)c1I
inactive: all assays above

Cc1ccc(/C=N/n2c(-c3ccccc3)csc2=S)cc1
inactive: all assays above

Cc1ccccc1N1CCN(CCc2nnc3n2CCCC3)CC1
inactive: all assays above

COc1ccc2nc(SCc3ncc(C)c(OC)c3C)[nH]c2c1
inactive: all assays above

C[C@@H]1C[C@H]2[C@@H]3CCC4=CC(=O)C=C[C@]4(C)[C@@]3(F)[C@@H](O)C[C@]2(C)[C@@]1(O)C(=O)COC(=O)c1ccncc1
inactive: all assays above

O=C1CC2(CCCC2)CC(=O)N1CCNCC1COc2ccccc2O1 (centres undefined)
inactive: all assays above

Nc1ncnc2nc[nH]c12
inactive: all assays above

CCCCC(O)/C=C(C)/C=C/C=C/C(=O)N1CCCC1=O (centres undefined)
inactive: all assays above

COC(=O)c1ccc(NC(C)=O)cc1OC
inactive: all assays above

O=C1CC2(CCCC2)CC(=O)N1
inactive: all assays above

CN1CC(=O)N2[C@H](c3ccc4c(c3)OCO4)c3[nH]c4ccccc4c3C[C@@H]2C1=O
inactive: all assays above

CC(=O)[C@@]1(O)CC[C@H]2[C@@H]3C[C@H](C)C4=CC(=O)CC[C@]4(C)[C@H]3CC[C@@]21C
inactive: all assays above

CCOC(=O)C(=O)CCc1ccccc1
inactive: all assays above

O=S(=O)(O)c1ccc2nc(-c3ccccc3)[nH]c2c1
inactive: all assays above

C/C(=C1\CCOC(=O)S1)N(C=O)Cc1cnc(C)nc1N
inactive: all assays above

CCC(=O)Oc1ccc2c(c1)CC[C@@H]1[C@@H]2CC[C@@]2(C)[C@H]1C[C@@H](OC(=O)CC)[C@@H]2OC(=O)CC
inactive: all assays above

NS(=O)(=O)c1ccc(N2CCCCS2(=O)=O)cc1
inactive: all assays above

CCOC(=O)CN1CCCC1=O
inactive: all assays above

CC(NC(CCc1ccccc1)C(=O)O)C(=O)N1C(=O)N(C)CC1C(=O)O (centres undefined)
inactive: all assays above

O=C(O)/C=C(\CC(=O)O)C(=O)O
inactive: all assays above

CN1Cc2cc(C(=O)N3CCC(C4CCNCC4)CC3)ccc2N[C@@H](CC(=O)O)C1=O
inactive: all assays above

CN(C)C(=O)CNC(=O)Cc1ccccc1
inactive: all assays above

Cc1cc(O)c(C)c(C)c1O
inactive: [1] | [2] | [4]
